Giardia killer – kills Giardia lamblia; 340,000 tested, 0.15% active; activity change, % at 7.66 µM, hits read low; Giardia lamblia trophozoite viability; in the data active means activity change below about -80%; inconclusive means between about -30% and that limit;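 further: parasites exposed to compound for two days anaerobically before the ATP read; on the % scale 0 is the no-effect control and ±100 the full control effect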
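Trophozoite viability was measured as ATP-dependent luminescence, read 15-30 min after reagent addition. Before that, parasites at 100 cells/well were exposed to compounds for 48 h, anaerobically, at 37 deg C.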
BRCA1 expr up – increases BRCA1 expression. Potency, µM (highest dose often 46.1 µM), without a hit: at the highest dose activation, most hits filed as activators. 380,000 tested, 1.1% active. MCF7-BRCA1-FFLuc reporter, luminescence, 48 h; response scale: scaled: vehicle 0%, 10 µM genistein 100%; further: potency means the concentration at half of the fitted maximal effect; nearly all actives have a fitted effect of over 80% in size
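MCF7-BRCA1-FFLuc, 2000 cells/well; 2 h attach, 37 °C/5% CO2; compound 48 h; luciferase substrate 15 min; luminescence end-point. Norm. to genistein 10 microM max activation and DMSO; concentration-response curves fitted.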
ELG1 DNA repair – ELG1-dependent DNA repair inhibition | HEK293T ELG1-luciferase reporter, luminescence, 16 h; DNA damage induced by 5-fluorouridine | Potency, µM (doses to about 46.1 µM), without a hit: at the top dose activity change, negative = inhibition, most hits filed as inhibitors | 330,000 tested, 2.3% active; further: potency means the concentration at half of the fitted maximal effect; on the % scale 0 is the no-effect control and ±100 the full control effect; nearly all actives have a fitted effect of over 55% in size
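Overnight (16 hr) co-exposure of 2,000 cells/well to 5-fluorouridine and compound at 37 °C preceded detection. Luciferase was quantified via ONE-Glo luminescence; loss of signal denotes inhibition.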
RORg inh – inhibitors of mouse ROR gamma transcriptional activity. P51450. Potency, µM (series often up to 53.6 µM), for the others: top-dose activity change, negative = inhibition, hits mostly inhibitors. 310,000 tested, 5.4% active. Drosophila S2 Gal4-RORgamma UAS-luciferase reporter, 20 h. AID 2551; further: potency means the concentration at half of the fitted maximal effect; on the % scale 0 is the no-effect control and ±100 the full control effect; nearly all actives have a fitted effect of over 60% in size
Target sequence (P51450 whole entry, looked up, the tested form may be a part): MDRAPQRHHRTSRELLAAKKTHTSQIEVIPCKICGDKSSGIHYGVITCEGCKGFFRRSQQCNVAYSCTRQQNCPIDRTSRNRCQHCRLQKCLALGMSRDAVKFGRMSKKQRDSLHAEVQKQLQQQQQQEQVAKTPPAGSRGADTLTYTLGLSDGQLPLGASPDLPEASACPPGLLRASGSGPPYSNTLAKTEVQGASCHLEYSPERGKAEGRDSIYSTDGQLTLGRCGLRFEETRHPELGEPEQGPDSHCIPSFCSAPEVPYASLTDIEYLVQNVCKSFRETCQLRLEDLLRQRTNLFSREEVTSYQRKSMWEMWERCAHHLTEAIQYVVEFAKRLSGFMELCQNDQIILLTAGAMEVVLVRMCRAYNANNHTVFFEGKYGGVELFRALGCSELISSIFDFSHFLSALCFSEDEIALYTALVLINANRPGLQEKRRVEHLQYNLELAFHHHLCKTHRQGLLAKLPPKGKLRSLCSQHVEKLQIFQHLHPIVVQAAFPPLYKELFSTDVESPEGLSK
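Stably transfected Drosophila Schneider cells are the test system, with ROR gamma fused to Gal4 and luciferase under UAS control; luminescence is read after 20 hr of 700 uM copper sulfate induction at ambient temperature.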
Gal4-VP16 FLuc – Gal4-VP16 reporter inhibition counter-screen. Drosophila S2 Gal4-VP16 UAS-luciferase, luminescence, 20 h. Potency, µM (titrated, usually from 53.6 µM), without a hit: at the top dose activity, negative = inhibition, hits mostly inhibitors. 310,000 tested, 3.5% active. AID 2546;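 further: Gal4-VP16 expression switched on by copper sulfate through the metallothionein promoter; potency means the concentration at half of the fitted maximal effect; on the % scale 0 is the no-effect control and ±100 the full control effect; nearly all actives have a fitted effect of over 50% in size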
p53 reactivation – mutant p53 re-activation in reporter cells; H1299 p53-A138V BP100-luciferase reporter, luminescence, 24 h; Potency, µM (doses to about 92.2 µM), for the others: top-dose activity change, positive = activation, hits mostly activators; 320,000 tested, 0.063% active; further: potency means the concentration at half of the fitted maximal effect; % of control where 0% means no effect; nearly all actives have a fitted effect of over 45% in size
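H1299 (p53-null), stable ts p53-A138V + BP100-Luc; 1000 cells/well, Opti-MEM/10% FBS; cpd 4 pt, 1:5; 24 h, 37 deg C, 5% CO2; detection reagent 10 min RT; luminescence.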
Starred values were filed as active, the others as inactive; ? = inconclusive; nt = not tested or not shown; [ ] = remark or other dose. This is a sample that favours compounds with a hit; in the whole collection about 7.6% have one here. Unless noted, the call rests on the fitted dose curve; in most records, active means well fitted curve in the direction sought with a large enough effect; inconclusive means small, poorly fitted or top-dose-only effect, or another doubt; inactive means no such curve, though single readings can be large; an effect the other way counts as inactive or inconclusive.

SMILES | Giardia killer | BRCA1 expr up | ELG1 DNA repair | RORg inh | Gal4-VP16 FLuc | p53 reactivation
Cc1ccc(OCCOc2ccc(Br)cc2)c([N+](=O)[O-])n1 | -11.9 | 3.16µM* | ? | 10.4% | -12.7% | ?
CCCC1=C(C(=O)OCC)C(/C=C/c2ccccc2)n2ncnc2N1 (configuration not stated) | -17.6 | -71.0% | ? | 20µM* | -2.9% | -3.6%
CC(C)CNC(=S)NC1CCCC1 | 14.6 | 0.0% | -0.8% | 10µM* | ? | -2.3%
C=CCn1c(CCn2c3ccccc3c3ccccc32)n[nH]c1=S | -2.9 | 0.7% | 3.0% | 3.98µM* | 3.16µM* | -1.6%
COC(=O)CCSCC(=O)Nc1ccc(S(=O)(=O)N2CCOCC2)cc1OC | -1.8 | 4.8% | 0.0% | -7.8% | -1.3% | -2.4%
COc1ccc(CNC(=S)Nc2ccc(Br)cc2)cc1 | 23.9 | -5.2% | -5.1% | 10µM* | 11.2µM* | nt
CCc1ccc(NC(=O)Cn2c(=O)n(-c3ccccc3C)c(=O)c3c2c2cc(OC)ccc2n3C)cc1 | nt | -11.8% | nt | nt | nt | nt
Cc1ccc(C(=O)N2CCc3ccccc32)o1 | 31.1 | ? | ? | ? | -18.4% | ?
S=c1[nH]nc(-c2cccs2)n1/N=C/c1cn(-c2ccccc2)nc1-c1cccs1 | -22.5 | 8.6% | ? | 7.94µM* | ? | 19.2%
O=S(=O)(CCSc1ccccn1)c1nc2ccccc2s1 | -6.0 | -53.7% | 5.3% | 12.6µM* | ? | ?
COc1cc(C(=O)ON=C2C=C(C)C(=O)C(C)=C2)cc(OC)c1OC | -7.0 | -15.1% | ? | -35.7% | -3.3% | 13.5%
COc1cccc(-c2nc(CS(=O)(=O)CC(=O)Nc3ccccc3C)c(C)o2)c1 | -8.2 | 0.8% | -7.9% | 8.7% | -0.2% | -14.9%
Cc1ccc(C(=O)NCC(=O)N/N=C/c2cccs2)cc1[N+](=O)[O-] | 4.7 | -8.2% | -2.1% | -32.1% | 1.2% | 1.8%
CS(=O)(=O)c1cc([N+](=O)[O-])c(Sc2nc3ccccc3[nH]2)c([N+](=O)[O-])c1 | -6.9 | -26.4% | 8.7% | 2.51µM* | 3.16µM* | -15.2%
COc1cccc(-c2nn(-c3ccccc3)cc2CN(C)Cc2ccon2)c1 | 7.6 | -53.0% | ? | -20.7% | -13.0% | -0.9%
N#C/C(=C\c1cccs1)C(=O)Nc1ccccn1 | 0.2 | 10µM* | ? | -41.5% | -23.6% | 9.6%
CCNC(=S)Nc1ccc(OCc2nc3ccccc3s2)cc1 | 0.8 | ? | ? | 12.6µM* | 15.8µM* | ?
Cn1c(/C(C#N)=C(\O)CN2CCN(Cc3ccccc3)CC2)nc2ccccc21 | 7.3 | -10.0% | -11.1% | 5.62µM* | 22.4µM* | -5.5%
CC(=O)N1CCN(Cc2nc3cc(NC(=O)C4CCCCC4)ccc3n2C)CC1 | -10.9 | 4.6% | nt | -4.7% | 16.4% | nt
C=CCNc1nc(=S)[nH]c2cc(OC)c(OC)cc12 | 3.9 | -20.4% | 7.4% | ? | -0.6% | 2.2%
CC(C)(C)NC(=O)NC(=O)COC(=O)Cn1cnc2ccccc2c1=O | -0.2 | -4.1% | ? | 15.7% | -6.3% | -4.3%
CC(=O)Nc1ccc(/C=N/Nc2nncc3ccccc23)cc1 | -5.5 | ? | ? | -18.5% | -17.0% | 17.0%
CC(=O)c1sc(NC(=O)c2cc(-c3ccccc3)nn2-c2ccccc2)nc1C | -7.0 | -27.9% | 14.6µM* | -9.0%[10 µM] | ? | -2.5%
S=C(NC1CCCCC1)NN1CCCCCC1 | -0.7 | -8.6% | nt | nt | nt | nt
Cc1c(C(=O)N2CCCC2)sc(NC(=O)c2ccc(Cl)cc2)c1C#N | 1.3 | -21.7% | ? | ? | -15.1% | 8.9%
SMILES | Giardia killer | BRCA1 expr up | ELG1 DNA repair | RORg inh | Gal4-VP16 FLuc | p53 reactivation
Cc1ccc(N2C(=O)C3C4C=CC(CNC(=S)Nc5ccc(Cl)cc5)(O4)C3C2=O)cc1 (configuration not stated) | -1.4 | -46.6% | -20.1% | 7.08µM* | 3.16µM* | ?
COc1ccccc1Oc1nc2c(c(=O)n(C)c(=O)n2C)n1Cc1cccc(Br)c1 | nt | -39.9% | nt | nt | nt | nt
O=C(Nc1nc(-c2ccc(Cl)s2)cs1)c1ccccc1 | 18.8 | 46.7% | -4.4% | -19.8% | ? | -13.0%
O=C(CS(=O)(=O)Cc1ccccc1)Nc1ccccn1 | 6.6 | -1.2% | 16.7% | -8.5% | -1.6% | 4.2%
Cc1ccc(-c2nn3c(C)nnc3s2)cc1NC(=O)CSc1ccc(Cl)cc1 | -14.7 | -0.3% | 20.6µM* | 0.0% | ? | -0.3%
COc1ccc(NC(=O)c2cc(-c3ccc(C)o3)nc3ccccc23)c(OC)c1 | ? | 76.1% | nt | nt | nt | nt
O=C(NC(=S)NNC(=O)[C@H]1C[C@@H]1c1ccccc1)c1ccc(F)cc1 | -1.4 | -59.4% | ? | 10µM* | ? | 2.0%
O=C1c2cccc(OCC(=O)N3CCCc4ccccc43)c2CCN1Cc1ccc(Br)cc1 | -5.9 | -68.9% | 18.4µM* | ? | -28.3% | 1.6%
CCN(CCn1cccn1)C(=O)CC1C(=O)NCCN1Cc1ccc(OC)c(OC)c1 (configuration not stated) | -13.3 | 0.3% | 7.4% | -14.9% | 4.5% | 0.9%
CC(=O)N(Cc1cccnc1)Cc1cc2ccc(C)cc2[nH]c1=O | 7.2 | 0.0% | -0.4% | ? | -11.3% | -3.0%
CCc1c(C)[nH]n(-c2nc(-c3cccc([N+](=O)[O-])c3)cs2)c1=O | 21.1 | -38.5% | 3.0% | 10µM* | ? | 20.0%
O=C(NC(=S)NN1CCCCC1c1cccnc1)c1ccc(Cl)cc1Cl (configuration not stated) | -2.7 | 21.6% | 6.2% | 1.58µM* | 4.47µM* | 0.0%
CC(=O)N1c2ccccc2-c2nc3ccccc3n2C1C (configuration not stated) | -5.1 | -0.4% | 11.7% | -4.4% | 0.9% | -3.0%
COc1cccc(NC(=O)Nc2ccc(C)c(Cl)c2)c1 | -15.8 | 7.08µM* | ? | -0.6% | -3.4% | 24.9%
O=C(Nc1ccc(N2CCN(C(=O)c3ccco3)CC2)cc1)c1ccc2c(c1)OCO2 | 1.3 | -22.8% | 18.4µM* | 26.3% | -3.3% | -22.3%
COc1cc(OC)c(C(=O)NCc2ccco2)cc1OC | 4.0 | -3.0% | 1.7% | 29.6% | -2.8% | -17.9%
S=c1[nH]nc(-c2cccc(Cl)c2)n1Cc1ccccc1 | -5.0 | -23.5% | 24.9% | 2.51µM* | 2.51µM* | -10.8%
